Hits are enriched below; roughly 4.7% of the tested compounds scored in any of these assays.
D1 antagonist: antagonists of human D1 dopamine receptor; P21728; HEK293 TREx D1 cells, calcium flux, dopamine EC80; stronger effect = lower value; activity change, negative = inhibition, % at 10 µM; 3.2% of 360,000 active; AID 504652; in the data active = activity change below about -30%; also: % is scaled to controls: 0 for no effect and ±100 for the full control effect
Target sequence (P21728 whole entry, looked up): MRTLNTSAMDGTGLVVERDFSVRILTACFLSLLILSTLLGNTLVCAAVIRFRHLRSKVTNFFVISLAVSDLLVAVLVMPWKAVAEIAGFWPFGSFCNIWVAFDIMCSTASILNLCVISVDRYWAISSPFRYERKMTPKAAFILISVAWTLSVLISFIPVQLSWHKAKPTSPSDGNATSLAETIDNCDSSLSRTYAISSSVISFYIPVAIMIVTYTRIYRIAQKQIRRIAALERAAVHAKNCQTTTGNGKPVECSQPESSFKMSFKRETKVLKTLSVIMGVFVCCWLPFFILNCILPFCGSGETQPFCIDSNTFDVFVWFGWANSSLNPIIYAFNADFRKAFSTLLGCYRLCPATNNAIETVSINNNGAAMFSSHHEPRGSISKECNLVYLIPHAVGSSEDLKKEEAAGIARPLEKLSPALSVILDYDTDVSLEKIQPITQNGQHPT
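Compound effects on dopamine-evoked calcium signalling were measured in tetracycline-induced HEK293 Trex D1 cells. Dopamine at EC80 followed a 180 s compound pre-read, and fluorescence was tracked kinetically for 180 s more.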
TRHR PAM: TRH receptor (human) allosteric enhancement. 0.66% of 360,000 active. enhancement, % at 2 µM. TRHR cells, fluo-8 calcium fluorescence, EC20 TRH enhancement. AID 493056. P34981; in the data active = enhancement above about 30%; also: 0% is about no effect
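Enhancer read-out: after compound pinning and an initial kinetic agonist-mode read, an EC20 of TRH (10 nM final) was injected and fluo-8 calcium signal (Ex 480/Em 530) followed at 1 s/cycle for 100 cycles in TRHR-expressing cells.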
TRHR ag: agonists of human TRH receptor; P34981; TRHR cells, calcium flux fluo-8, FDSS agonist mode; activation, % at 2 µM; 0.18% of 360,000 active; also: 0% is about no effect
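Fluo-8-loaded TRHR cells; 10 s baseline, compound added, kinetic Ca2+ fluorescence read 1/s, agonist mode.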
D1 PAM: human D1 dopamine receptor positive modulation. P21728. AID 504651. potentiation, % at 10 µM. 0.036% of 360,000 active. HEK293 TREx D1 cells, calcium flux, dopamine EC20 potentiation; in the data active = potentiation above about 30%; also: 0% is about no effect
D1 agonist: human D1 receptor agonism. P21728. HEK293 T-REx D1 cells, calcium flux, agonist mode. activation, % at 2 µM. 1% of 360,000 active; also: 0% is about no effect
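Agonism was scored from calcium flux recorded over 180 s (1 read/s) after pintool compound addition, following a 10-cycle baseline. Cells were inducible force-coupled HEK293 TREx D1, plated overnight at 30 C and loaded with no-wash calcium dye.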
* = called active by the depositor; / = no result shown; ! = not active in a repeat. Rule as the data show it, unless noted: active = activation above about 30%; inactive = the rest.

SMILES	D1 antagonist	TRHR PAM	TRHR ag	D1 PAM	D1 agonist
CCCNc1ncnc2onc(C)c12	-1	13	0	3	4
C#CC[N+]1(CC#Cc2ccccc2)CCCC1	-52*	-5	0	-2	-1
Cc1cc(Cl)ccc1NC(=O)C1CCCN(c2nnc(C)c3c(C)n(-c4ccccc4)nc23)C1 (stereo not drawn)	-22	5	0	2	0
CCCCOc1ccc(C(=O)Nc2ccc(SC(F)F)cc2)cc1OC	-14	-1	1	-4	4
Fc1ccccc1CNc1nc(-c2cccnc2)nc2ccccc12	-60*	12	4	/	1
CC1CCN(CCNC(=O)CN(C)S(=O)(=O)c2cccc3nsnc23)CC1	-31*	3	-1	-8	2
OCC1CCCN(c2nc(CN3CCCCC3)nc3scc(-c4ccccc4)c23)C1 (stereo not drawn)	-10	4	0	-2	3
CN1C(=O)CC(N2CCC(C(N)=O)CC2)C1=O (stereo not drawn)	-4	2	0	-1	2
Cc1cccc(C(=O)N2CCc3cc(CNS(=O)(=O)c4cccs4)ccc32)c1	-32*	1	-1	-1	8
CCN1CCN(c2ncc3c(n2)CCN(Cc2ccc(Br)s2)C3)CC1	0	0	0	0	12
CCOC(=O)C1=C(CN2CCN(c3ccccc3F)CC2)NC(=O)NC1c1ccc(OC)cc1 (stereo not drawn)	5	-3	0	3	-1
CCN(CC)c1ccc(/C=C(/C#N)c2nc3ccc(C)cc3[nH]2)c(OC(C)C)c1	-22	16	83*	-2	100*
CC1(C)CC(NC(=O)C(c2ccccc2)c2ccccc2)CC(C)(C)N1	-32*	-6	0	-1	2
COc1ccc(S(=O)(=O)NCc2ccc(C(=O)NCCCN3CCCC(C)C3)cc2)cc1 (stereo not drawn)	3	0	-1	-3	1
O=C(CN1C(=O)c2cccc3cccc1c23)N1CCN(Cc2ccc3c(c2)OCO3)CC1	-9	14	-1	15	-1
CCOc1ccccc1C(=O)N(Cc1cccs1)c1ccc(Cl)cc1	-14	13	1	1	7
CCOCCc1nn2c(=O)cc(COC(=O)c3ccco3)nc2s1	-23	2	1	-3	2
N#CC(C#N)=C1C=CC=CN1/C(=C\c1ccco1)C(=O)c1ccccc1	-75*	-7	0	-7	0
Cc1cc(C)c2oc(-c3cccc(NC(=O)c4ccco4)c3)nc2c1	-46*	-9	1	1	3
Nc1nc2c(ncn2[C@H]2C[C@H](O)[C@@H](CO)O2)c(=O)[nH]1	-30*	11	-1	-5	1
CCOc1ccc(CN(C)C(=O)Cc2c[nH]c3ccccc23)cc1	-16	-1	0	-9	7
COc1cccc(CNC(=O)C(=O)Nc2ccc3nc4n(c(=O)c3c2)CCCCC4)c1	-40*	7	-1	-1	-1
OCC[C@H]1C[C@@H](O)[C@H](O)[C@]2(CCc3ccccc3O2)O1	-12	7	0	-5	-1
Cc1ccc2nc(-c3ccc(Cl)c(NC(=O)COc4cccc(C)c4C)c3)oc2c1	7	2	-1	-4	-1
O=C(O)C(c1ccccc1)N1C(=O)/C(=C\c2ccc(-c3ccc(Br)cc3)o2)SC1=S (stereo not drawn)	68	-8	14	27	66*
SMILES	D1 antagonist	TRHR PAM	TRHR ag	D1 PAM	D1 agonist
COc1ccc(OCCSc2ccc(S(=O)(=O)N3CCCC3)cn2)cc1	0	-1	1	/	22
Cc1nc2ccccc2n1CCc1nc2c3ccccc3nc(SCc3ccc(C#N)cc3)n2n1	-7	4	0	-1	3
COc1ccc(C(=S)N2CCN(c3cccc(Cl)c3)CC2)cc1	-33*!	1	0	-2	2
COc1ccc(Cl)cc1NC(=O)NCc1ccc2c(c1)OCO2	-33*	-3	0	-11	10
CCOC(=O)c1cc(S(=O)(=O)NCc2ccc(Cl)cc2)[nH]n1	-32*	-5	0	-1	2
N=c1ncn(CC(O)CN2CCOCC2)c2nc(N3CCOCC3)[nH]c12 (stereo not drawn)	-58*	-3	0	-7	5
COc1ccc(NC(=O)C(NS(=O)(=O)c2cccc3nsnc23)C(C)C)cc1OC (stereo not drawn)	1	-5	0	-2	-2
CCOC(=O)C1CCN(S(=O)(=O)Cc2ccccc2)CC1	11	10	0	-3	0
Cc1ccc(Cl)cc1-n1ncc2c(NCc3ccc(F)cc3)ncnc21	-61*	-4	17	3	77*
CCc1ccc2occ(CC(=O)Nc3c(C(=O)Nc4ccc(OC)cc4)oc4ccccc34)c2c1	-8	21	0	-1	1
CCOc1ccc(NS(=O)(=O)c2ccc3c(c2)CCCN3C(=O)C2CCC2)cc1	13	-2	0	0	5
COc1cc2c(cc1O)C(Cc1ccc(O)cc1)[N+](C)([O-])CC2 (stereo not drawn)	-38*	3	0	-6	2
COc1cccc(C(=O)NCC(=O)NCc2cc(=O)n(C)c(=O)n2C)c1	-36*	0	0	-4	6
COc1ccc(NC(=O)Nc2nnc(N(CC(C)C)CC(C)C)s2)c(OC)c1	2	-10	0	1	5
COC(=O)c1[nH]c2cccc(OC)c2c1NC(=O)CCN1CCN(c2ccccc2F)CC1	-57*	-1	0	-9	4
COc1ccc(CC(=O)NC(C)CCc2ccccc2)cc1OC (stereo not drawn)	13	-6	-1	1	11
COC(=O)c1ccc(-n2nnc(-c3nsc(NC(=O)c4ccc(Cl)cc4)n3)c2C)cc1	-55*	3	2	1	3
CCOC(=O)C1(CCCc2ccccc2)CCN(C(=O)CCCn2cncn2)CC1	-1	3	0	-5	4
O=C(Nc1ccccc1Sc1ccccc1)c1ccc(F)cc1	1	0	0	-3	2
COc1cccc(NC(=O)c2nnn(Cc3cccc(C(F)(F)F)c3)c2N)c1	-7	14	-1	-4	63*
CCOc1ccccc1CNC(=O)CCn1ccc2cc(S(=O)(=O)N3CCCCC3)ccc21	9	9	0	3	48*!
CCOc1ccc(C2=C(C(=O)CC)Sc3nncn3N2C(=O)CC)cc1	/	-2	0	1	2
CC(C)(C)c1cc(C(=S)N2CCCC2)cc(C(C)(C)C)c1O	70	-1	0	5	8
O=C(c1cc(COc2ccc(F)cc2Cl)on1)N1CCN(C2CCCC2)CC1	-44*	5	-1	-3	15
